From PubChem BioAssay
ST2 IL33 inh = blocks human ST2 binding to IL-33; Q01638; AID 1259354; inhibition, % for hits at 17 µM; actives 2.3% (n = 78,000); AlphaLISA ST2-Fc/biotin-IL-33 interaction, 1 h; in the data active = inhibition above about 30%
Target sequence (Q01638 whole entry, looked up): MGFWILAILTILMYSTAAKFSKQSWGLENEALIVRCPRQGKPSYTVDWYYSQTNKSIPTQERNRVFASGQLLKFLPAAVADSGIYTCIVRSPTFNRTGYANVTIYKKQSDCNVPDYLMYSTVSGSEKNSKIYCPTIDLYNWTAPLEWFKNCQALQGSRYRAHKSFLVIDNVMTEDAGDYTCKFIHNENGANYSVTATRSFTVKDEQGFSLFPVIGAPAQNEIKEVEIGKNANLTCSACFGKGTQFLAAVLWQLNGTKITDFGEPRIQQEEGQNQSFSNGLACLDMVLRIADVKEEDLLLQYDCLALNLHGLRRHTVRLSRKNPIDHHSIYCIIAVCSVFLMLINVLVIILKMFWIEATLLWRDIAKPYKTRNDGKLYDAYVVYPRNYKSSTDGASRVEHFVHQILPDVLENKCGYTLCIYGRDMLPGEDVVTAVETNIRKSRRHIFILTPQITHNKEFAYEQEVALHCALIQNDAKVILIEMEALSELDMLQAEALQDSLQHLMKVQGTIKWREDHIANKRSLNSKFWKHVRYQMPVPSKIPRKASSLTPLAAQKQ
* hit, by the source's call; i = inactive; ! = not confirmed by another sample. The full list was thinned out, with hits kept by preference.

SMILES	ST2 IL33 inh
COc1ccc(-n2c(=O)[nH]c3cc(C(=O)O)ccc3c2=O)cc1OC	i
O=C(O)CSc1nnnn1-c1ccccc1	i
Cc1nn(Cc2ccccc2)c(C)c1NC(=O)c1cc(-c2ccc3c(c2)OCO3)on1	i
Clc1ccc(-c2noc([C@@H]3Cc4nc[nH]c4CN3Cc3cccs3)n2)cc1	30%*
CC(C)C(C(=O)Nc1ccccc1Br)N1C(=O)c2ccccc2C1=O (stereo not given)	i
O=[N+]([O-])c1cccc(-c2noc([C@@H]3C[C@@H](O)CN3Cc3ccc(Cl)cc3)n2)c1	i
COCC(=O)N(c1ccc(OC)cc1)C1C=CS(=O)(=O)C1 (stereo not given)	i
O=C1NN(c2cccc(Br)c2)C(=O)/C1=C\c1ccccc1	i
Cc1ccc([N+](=O)[O-])cc1N1C(=O)CC(Nc2ccc(N3CCOCC3)cc2)C1=O (stereo not given)	52%*
CNc1ncc(CN(C)c2nc(-c3cccnc3)nc3c2cnn3C)cn1	46%*
O=C(NCCN1CCOCC1)c1ccc2c(c1)NC(=O)C(N1CCCC1)S2 (stereo not given)	i
Cc1ccc(C(CC(=O)NCCc2ccccn2)c2ccccc2)cc1 (stereo not given)	i
CC(=O)N(CN1C(=O)c2ccc(Br)cc2C1=O)c1ccc(OCc2ccccc2)cc1	i
COc1cc(/C=C/c2ccc3cccc(O)c3n2)cc(Cl)c1OC	34%*
CC(=O)NCCNc1cc(C)nc(-c2ccccc2)n1	i
COc1cccc2ccc(/C=C/c3ccc4c(c3)OCO4)nc12	i
COc1ccccc1-n1c(SCC(=O)Nc2ccccc2)nc2c(c1=O)SCC2	35%*!
COc1cc(C(=O)Nc2nc(-c3ccc4c(c3)OCO4)cs2)cc(OC)c1OC	i
CCCCCN1C(=O)C(=O)c2cc(Br)ccc21	46%*
N#CC1=C(N)OC2=C(C(=O)CCC2)C1c1cccc(Br)c1 (stereo not given)	i
CN(CC(=O)Nc1ccc(Br)cc1)S(=O)(=O)c1ccc2c(c1)CCC(=O)N2	i
Cc1cccc(NC(=O)/C(C#N)=C/c2cc(C)n(-c3ccc(F)cc3)c2C)c1	i
O=C1CCCN1C1CCCN(Cc2ncc[nH]2)C1 (stereo not given)	i
CCOc1ccc(NC(=O)Cc2ccc(F)cc2)cc1	i
COC(=O)c1ccc(NC(=O)c2ccc(=O)n(Cc3c(F)cccc3Cl)c2)cc1	i
SMILES	ST2 IL33 inh
CCOc1ccc(/C=C2\N=C(c3cccc(I)c3)OC2=O)cc1	i
O=C(c1cccc2c1NC(c1ccc(Cl)cc1Cl)C1CC=CC21)N1CCCC1 (stereo not given)	i
COc1ccc(Cl)cc1/C=C1\C(=O)Nc2ccc(Br)cc21	35%*
CC(=O)Nc1ccc(Nc2nc(C)cc(Nc3ccc(C)cc3)n2)cc1	i
O=C1CC(NS(=O)(=O)N2CCCCC2)CN1CCCc1ccccc1 (stereo not given)	i
CS(=O)(=O)N(CC(=O)Nc1ccc2c(c1)OCO2)c1ccc(Oc2ccccc2)cc1	i
Cc1ccc(N=Cc2cc(Br)cc(Cl)c2O)c(O)c1	i
COc1ccc(-n2c(=O)c3c(n4cnnc24)-c2ccccc2CC32CCCC2)cc1	i
CC(C)OCCCNC(=O)c1cc2cc3ccc(Cl)cc3nc2o1	i
Cn1c(=O)c2c(ncn2CC(=O)Nc2ccc(OC(F)(F)Cl)cc2)n(C)c1=O	i
COc1ccccc1C1(CCN=Cc2ccc(N(C)C)cc2)CCOC(C)(C)C1 (stereo not given)	i
CCOC(=O)C1C(=O)C=C(c2cccs2)CC1c1ccc(OC)c(OC)c1 (stereo not given)	i
Cc1cc(Nc2ccc(O)cc2)c2cc(Cl)ccc2n1	i
CCC1C(=O)C(C)(C)C(=O)OC1c1cccc(Br)c1 (stereo not given)	i
CCCn1c(CNC(=O)CC)nc2ccccc21	i
Cc1ccc(C(=O)/C=C(\c2ccccc2)N2CCCCC2)cc1	30%*
O=c1oc(-c2ccc(Oc3ccccc3)cc2)nc2ccccc12	i
Cc1ccc(/C=C(\C#N)c2nc3ccc(C)cc3[nH]2)cc1	32%*
O=C(c1ccc(Cl)cc1)N1CCN=C1SCc1ccccc1F	i
O=C(CN1C(=O)C2CCCCN2C(=O)c2ccccc21)NCc1ccc(F)cc1 (stereo not given)	37%*
COc1ccc(OC)c(NS(=O)(=O)c2ccc(NS(=O)(=O)c3ccc(C)cc3)cc2)c1	i
Cc1ccc(CSC2=NCCN2C(=O)c2ccccc2C)cc1	i
COc1ccc(/C=C2/OC(=O)c3c2cc(C)[nH]c3=O)cc1OC	i
N#C/C(=C\c1ccc([N+](=O)[O-])cc1)c1nc(-c2ccc3c(c2)OCO3)cs1	i
Cc1ccc(Nc2cc(C)nc(Nc3ccc(NC(=O)C(C)(C)C)cc3)n2)cc1	33%*
SMILES	ST2 IL33 inh
O=C(CSc1nnc(-c2ccco2)n1-c1ccccc1)NCC1CCCO1 (stereo not given)	i
COc1ccc(Br)cc1C1C(C#N)=C(N)Oc2c1c(C)nn2-c1ccccc1 (stereo not given)	i
CCc1ccc(C(=O)NC(C(=O)O)C(C)C)cc1 (stereo not given)	i
O=C1Nc2ccc(Br)cc2C(=O)N2CCN(C(=O)c3cccc(F)c3)C[C@H]12	37%*
COc1ccc(N2CCN(C(=O)c3cc4cc5ccc(OC)cc5nc4s3)CC2)cc1	i
O=C(C1CCCN1C(=O)C1CCCCC1)N1CCc2[nH]c3ccccc3c2C1 (stereo not given)	i
CCOc1ccc(C2CC(=O)N3CN(c4cccc(C)c4)CSC3=C2C#N)cc1 (stereo not given)	i
COc1ccccc1NC(=O)c1ccc(OC)c(OC)c1	i
O=C(c1ccc(F)cc1)N(Cc1ccccc1)Cc1ccccc1	i
CC(C)c1ccc(C(=O)Nc2ccccc2C(N)=O)cc1	i
CC(=O)Nc1ccccc1NC(=O)CCC1CCCCC1	i
COc1ccc(C2=Nc3ccccc3N=C(c3cc(OC)ccc3O)C2)cc1	i
CCOC(=O)c1ccc(N2C(=O)C(=O)C(=C(O)c3ccc(OC)cc3)C2c2ccccc2)cc1 (stereo not given)	i
CCOc1ccc(N2C(=O)S/C(=C\c3ccc(C)o3)C2=O)cc1	34%*
CCc1ccccc1C(=O)NC1CC(=O)N(C2Cc3ccccc3C2)C1 (stereo not given)	i
Cc1cc(Cl)c(C(=O)NC(C)C2CC2)cc1Cl (stereo not given)	i
CC1=C(C(=O)OCC(C)C)C(c2cccc(O)c2)NC(=O)N1 (stereo not given)	i
CC(C)C(NS(=O)(=O)c1cccs1)C(=O)Nc1ccc(C(F)(F)F)cc1 (stereo not given)	i
CCc1nc(C)c(C(=O)NC(C)c2nnc3n2CCNCC3)o1 (stereo not given)	i
CCc1ccc(C2=C(C)C(=O)N(CC(=O)NCc3cccs3)S2(=O)=O)cc1	i
Cc1ccc(NC2SC(=O)N(c3ccccc3)C2=O)cc1 (stereo not given)	i
Nc1ncnc(Nc2ccc(Oc3ccccc3)cc2)c1[N+](=O)[O-]	i
CC(C)(C)c1ccc(S(=O)(=O)Nc2ccccn2)cc1	i
COc1ccc2nc(SCc3ccc(C)cc3)[nH]c2c1	i
COc1ccc2nc(C)cc(Nc3ccc(N(C)C)cc3)c2c1	52%*
